Hits are enriched below; roughly 3.5% of the tested compounds scored in any of these assays.
FBW7 activator: human FBW7 E3 ligase activation, primary screen | Q969H0 | 0.13% of 650,000 active | normalized activity (activation), % at 26.1 µM | AlphaScreen FBW7–phospho-cyclin E peptide binding, activator screen; in the data active means normalized activity above about 1.9%;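 further: purified mutant Fbw7 with reduced substrate affinity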
GPR151 activ: activates the human receptor GPR151; Q8TDV0; PathHunter beta-arrestin GPR151 cells, luminescence; activation, % at 11.2 µM; 1% of 650,000 active; AID 1508602; in the data active means activation above about 4.9%
TEAD-YAP inh: TEAD-YAP interaction inhibition. HEK-TIYL cells, TEAD-Gal4/YAP UAS-luciferase luminescence. inhibition, % at 9.12 µM. 1.4% of 640,000 active. AID 1259422; in the data active means inhibition above about 32%
MITF primary: human MITF inhibition, primary screen. O75030. AlphaScreen MITF homodimerization, bead proximity signal. inhibition, % at 2.6 µM. 0.91% of 650,000 active. AID 1259374; in the data active means inhibition above about 50%
Target sequence (O75030 whole entry, looked up): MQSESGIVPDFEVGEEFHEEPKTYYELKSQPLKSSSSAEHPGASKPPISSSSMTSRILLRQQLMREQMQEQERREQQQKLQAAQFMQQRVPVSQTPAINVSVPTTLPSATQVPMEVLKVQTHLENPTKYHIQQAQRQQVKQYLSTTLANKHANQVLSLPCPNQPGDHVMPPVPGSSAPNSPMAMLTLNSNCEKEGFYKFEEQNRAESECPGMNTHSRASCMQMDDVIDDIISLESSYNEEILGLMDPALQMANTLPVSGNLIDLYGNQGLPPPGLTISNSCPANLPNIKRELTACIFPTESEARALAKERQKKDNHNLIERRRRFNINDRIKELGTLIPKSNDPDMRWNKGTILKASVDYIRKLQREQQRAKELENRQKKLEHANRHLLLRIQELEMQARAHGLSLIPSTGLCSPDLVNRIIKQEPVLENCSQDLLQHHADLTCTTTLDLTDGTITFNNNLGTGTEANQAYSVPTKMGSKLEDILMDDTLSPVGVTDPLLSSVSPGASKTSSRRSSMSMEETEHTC
GPR151 conf act: confirmation of human GPR151 activators; shares compounds with GPR151 activ; GPR151 PathHunter beta-arrestin cells, luminescence, 90 min; % of EA-reagent control over plate median; activation, % at 11.2 µM; 6,700 tested, under 10 active;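 active means mean percent activation across replicates above the confirmation screen cutoff of 4.91%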
GPR119 ag: GPR119 activation, counter-screen for GPR151 activators | 0.3% of 6,700 active | AID 1508611 | shares compounds with GPR151 activ | GPR119 PathHunter beta-arrestin cells, luminescence, 90 min; 0 = compound-well median, 100 = enzyme-acceptor control | activation, % at 11.2 µM;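 active means mean percent activation in the counterscreen above 29.09%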;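 further: counterscreen on off-target GPR119 to flag nonselective hits from the GPR151 activator screen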
A number is an active result; - = inactive; . = no result given.

SMILES	FBW7 activator	GPR151 activ	TEAD-YAP inh	MITF primary	GPR151 conf act	GPR119 ag
O=C(NNC1CC(c2ccccc2)=NN1C(=O)c1ccccc1)c1ccccc1 (configuration not stated)	-	6.5	-	-	-	-
Nc1c2c(nc3c1CCC3)CCCC2	-	5.0	-	-	-	-
O=C(Nc1c(F)cccc1F)c1ccc(Cl)cc1	-	7.7	-	-	-	-
COc1ccc(CCNc2nc(Nc3ccc(-n4ccnc4)cc3)nc3c2ncn3C2CCCCC2)cc1	-	6.1	-	-	-	-
CC(C)(C)n1ncc2c(=O)n(Cc3ccccc3)cnc21	-	-	-	-	.	.
Cc1nc(NC(=O)c2ccc(Br)cc2)sc1C	-	-	-	-	.	.
O=C(Nc1ccc2[nH]c3nc4ccccc4nc3c2c1)c1ccco1	-	-	-	-	.	.
CCN(CC)CC(=O)Nc1nc2ccc(OC)cc2s1	-	-	-	-	.	.
O=C1C(=O)N(c2nc3ccccc3s2)C(c2ccccc2)/C1=C(\O)c1ccccc1 (configuration not stated)	-	4.9	-	-	-	-
O=C(COc1ccc(Cl)cc1Cl)Nc1ncn[nH]1	-	6.6	42.4	-	-	-
COc1cc2c(-c3ccccc3Br)nc3c(c(C)nn3-c3ccccc3)c2cc1OC	-	-	-	-	.	.
CCCCCC(=O)Nc1ccc(N2CCN(CC)CC2)cc1	-	11	-	-	-	-
CCOC(=O)c1c(C)c(C(=O)NCCC(C)C)c(C)n1C	-	12	-	-	-	-
O=C(NCc1cccnc1)c1ccc(N2CCC(NCCC3=CCCCC3)CC2)cc1	-	-	-	-	.	.
CCOc1cc(/C=N/NC(=O)c2cc(-c3ccc(C)o3)[nH]n2)ccc1O	-	7.0	-	-	-	-
S=C(NCc1ccccn1)Nc1cccc(Cl)c1	-	10.0	-	-	-	-
COc1ccc(NC(=O)C2CCN(c3nnc(N4CCCC4=O)s3)CC2)cc1	-	6.3	-	-	-	-
O=C(c1csc(-c2cc3ccccc3[nH]2)n1)N1CCOCC1	-	-	-	-	.	.
COc1cc(OC)c(-c2nc3cnccn3c2NCc2ccco2)cc1OC	-	-	-	-	.	.
Cn1nc([N+](=O)[O-])c2c(-c3nc4ccccc4n3C)c(N)n(CCc3ccccc3)c2c1=O	-	6.0	-	-	-	-
O=C(c1ccc(F)cc1)N1CCN(C2c3ccccc3-c3ccccc32)CC1	-	-	-	-	.	.
COc1ccc(N2C(=O)CC(N(CCc3ccc(OC)c(OC)c3)C(=O)c3ccccc3)C2=O)cc1 (configuration not stated)	-	5.2	-	-	-	-
O=C(N/N=C/c1cccc2ccccc12)c1ccncc1	-	-	-	-	.	.
Cc1cc(C)n(-c2ncn[nH]2)n1	-	-	-	-	.	.
CCN(CC)c1nc(NCc2cccc(C(F)(F)F)c2)nc(Nc2ccc(-n3ccnc3)cc2)n1	-	-	-	-	.	.
SMILES	FBW7 activator	GPR151 activ	TEAD-YAP inh	MITF primary	GPR151 conf act	GPR119 ag
CC(=O)N1N=C(c2cccc(NS(=O)(=O)c3ccccc3)c2)CC1c1ccccc1O (configuration not stated)	-	-	-	-	.	.
CCOc1ccc(CC(=O)NCc2nc(-c3ccncc3)n[nH]2)cc1	-	-	-	-	.	.
C=CCNCCC1CCC(=O)N1Cc1cn2c(C)csc2n1 (configuration not stated)	-	12	-	-	-	-
COc1ccc(/C=C/c2nc3ccccc3s2)cc1S(=O)(=O)N1CCOCC1	-	-	-	-	.	.
Cc1n[nH]c(=O)c2c(NC(=O)CCl)oc(C)c12	-	-	-	-	.	.
CC(=O)NC1C(Oc2cc(C)ccc2C)OC(CO)C(O)C1O (configuration not stated)	-	5.8	-	-	-	-
CC(C)(C)C(=O)/C=C(/N)c1ccccn1	-	-	-	-	.	.
CCOC1(OCC)N=C(N)C2(C#N)C(c3cccc(Br)c3)C12C#N (configuration not stated)	-	-	-	-	.	.
COc1ccc(CCNC(=O)c2cnc(Nc3ccc(N4CCOCC4)cc3)s2)cc1	-	-	-	-	.	.
